Experiments:
Settings in all cases: concentration: 1 μM, replicates: in singlicate; n = 1
AAK1 = test system: AAK1
ABL1-nonphosphorylated = test system: ABL1-nonphosphorylated
ABL1-phosphorylated = test system: ABL1-phosphorylated
ABL2 = test system: ABL2
ACVR1B = test system: ACVR1B
ACVR1 = test system: ACVR1
ACVR2A = test system: ACVR2A
ACVR2B = test system: ACVR2B
ACVRL1 = test system: ACVRL1
ADCK3 = test system: T1, ADCK3
T1 construct: gene CABC1

ADCK4 = test system: ADCK4
AKT1 = test system: AKT1
AKT2 = test system: AKT2
AKT3 = test system: AKT3
ALK = test system: ALK
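Note: KINOMEscan kinase panel screen.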

Row | SMILES | %Inh (AAK1) | %Inh (ABL1-nonphosphorylated) | %Inh (ABL1-phosphorylated) | %Inh (ABL2) | %Inh (ACVR1B) | %Inh (ACVR1) | %Inh (ACVR2A) | %Inh (ACVR2B) | %Inh (ACVRL1) | %Inh (ADCK3) | %Inh (ADCK4) | %Inh (AKT1) | %Inh (AKT2) | %Inh (AKT3) | %Inh (ALK)
1 | Cc1c(Cn2c(C)c(C)n3c(=O)cc(N4CCOCC4)nc23)cccc1C(F)(F)F [GSK2328680] | 0% | 0% | 0% | 11% | 20% | 0% | 0% | 0% | 0% | 2% | 14% | 0% | 0% | 0% | 3%
2 | O=C(Nc1n[nH]c2nc(-c3cccs3)c(Br)cc12)C1CCCC1 [SB-743341] | 0% | 48% | 19% | 5% | 17% | 0% | 0% | 7% | 9% | 7% | 0% | 0% | 40% | 0% | 1%
3 | Cc1ccc(NC(=O)Nc2ccc(Cl)cc2)cc1-c1ccc(C(=O)Nc2ccncc2)cc1 [GSK1398472] | 0% | 2% | 5% | 28% | 0% | 15% | 0% | 0% | 0% | 22% | 23% | 0% | 0% | 0% | 46%
4 | CC(C)c1ccc(O)cc1Nc1ccnc2ccc(C(F)(F)F)cc12 [GW482059] | 0% | 0% | 0% | 3% | 0% | 0% | 43% | 0% | 19% | 0% | 2% | 0% | 0% | 0% | 15%
5 | Cc1cnc(N)c(/C=C/c2cncc(C(=O)NCCc3ccc(Cl)cc3Cl)c2)c1.Cl [GSK190937] | 19% | 39% | 0% | 11% | 0% | 0% | 0% | 0% | 0% | 25% | 13% | 0% | 0% | 0% | 0%
6 | O=c1cc(N2CCOCC2)nc2n(Cc3cccc(Cl)c3Cl)c3ccccc3n12 [GSK2299009] | 31% | 0% | 0% | 16% | 0% | 0% | 0% | 0% | 6% | 13% | 36% | 0% | 21% | 0% | 25%
7 | CC(C)c1cc(-c2ccc3c(N)n[nH]c3c2)nc(N)n1 [GSK2250882] | 53% | 0% | 0% | 13% | 0% | 0% | 0% | 0% | 0% | 13% | 37% | 0% | 17% | 0% | 0%
8 | COc1cc2ncnc(Nc3cccc(Br)c3)c2cc1OC.Cl [GI230329] | 13% |  |  | 18% | 0% | 0% | 0% | 0% | 0% | 19% | 52% | 0% | 0% | 16% | 0%
9 | NS(=O)(=O)c1cccc(N/C=C2\C(=O)Nc3ccc(S(=O)(=O)Cc4c(Cl)cccc4Cl)cc32)c1 [GSK398099] | 31% | 0% | 0% | 14% | 0% | 0% | 0% | 0% | 0% | 1% | 18% | 0% | 25% | 0% | 8%
10 | COc1ccc(CSc2nnc(-c3ccc4ncsc4c3)o2)cc1C(F)(F)F | 9% | 13% | 8% | 2% | 9% | 0% | 0% | 0% | 2% | 0% | 0% | 8% | 4% | 0% | 0%
11 | Cc1nccc(-c2c(-c3ccc(F)cc3)ncn2CCCN2CCOCC2)n1.Cl [SB-282975] | 0% | 26% | 0% | 22% | 36% | 5% | 53% | 7% | 19% | 37% | 0% | 28% | 0% | 0% | 9%
12 | COc1cccc(C2=C(Nc3cc(Cl)c(O)c(Cl)c3)C(=O)NC2=O)c1 [SB-390767] | 0% | 0% | 4% | 19% | 0% | 20% | 0% | 2% | 19% | 1% | 0% | 0% | 0% | 0% | 29%
13 | O=C(Nc1n[nH]c2nc(-c3ccco3)c(Br)cc12)C1CCN(Cc2ccccc2)C1.O=C(O)[C@H](O)[C@@H](O)C(=O)O (stereo not shown) [SB-742034] | 29% | 33% | 23% | 4% | 20% | 0% | 21% | 0% | 28% | 7% | 0% | 0% | 3% | 3% | 5%
14 | CC(=O)c1c(C)c2cnc(Nc3ccc(N4CCNCC4)cn3)nc2n(C2CCCC2)c1=O | 0% | 28% | 0% | 0% | 0% | 0% | 0% | 0% | 0% | 0% | 0% | 0% | 0% | 11% | 5%
15 | COC(=O)C(NC(=O)NC1CCN(c2ccnc(Nc3ccc(F)cc3)n2)C1)c1ccccc1 (stereo not shown) [GSK1379712] | 5% | 0% | 0% | 0% | 0% | 4% | 0% | 11% | 0% | 0% | 22% | 0% | 0% | 0% | 19%
16 | CC(=O)c1cccc(NC(=O)NC2CCN(c3ccnc(Nc4ccc(F)cc4)n3)C2)c1 (stereo not shown) [GSK1379710] | 16% | 0% | 0% | 0% | 0% | 0% | 10% | 13% | 0% | 25% | 41% | 0% | 2% | 0% | 25%
17 | CNc1nc(-c2ccc3c(N)n[nH]c3c2)cc(N2C[C@@H](C(=O)NC3CCCCC3)OC[C@H]2C)n1 [GSK2375584] | 40% | 6% | 0% | 3% | 0% | 18% | 0% | 35% | 0% | 24% | 18% | 0% | 22% | 0% | 0%
18 | COc1ccc(CSc2nnc(-c3ccc4c(c3)CCO4)o2)cc1 | 8% | 28% | 0% | 8% | 0% | 0% | 0% | 0% | 0% | 0% | 0% | 0% | 0% | 0% | 0%
19 | COc1ccc(Nc2nccc(NCCNC(=O)Nc3cc(C)ccc3C)n2)cc1 [GSK1379899] | 0% | 0% | 0% | 5% | 0% | 2% | 2% | 6% | 0% | 0% | 0% | 0% | 0% | 0% | 1%
20 | COc1ccc(Nc2nccc(N3CCC(NC(=O)c4cc5ccccc5s4)C3)n2)cc1 (stereo not shown) [GSK1379738] | 73% | 0% | 0% | 1% | 0% | 0% | 0% | 0% | 0% | 0% | 37% | 0% | 5% | 0% | 25%
21 | COc1ccc(Nc2nccc(N3CCC(NC(=O)C(C)c4ccc(Cl)cc4)CC3)n2)cc1 (stereo not shown) [GSK1379812] | 23% | 4% | 0% | 28% | 0% | 8% | 0% | 0% | 0% | 25% | 18% | 0% | 0% | 3% | 18%
22 | Cl.Cl.Cl.N#Cc1ccc(CCNc2nccc(-c3cccc(CN4CCNCC4)c3)n2)cc1 [GSK2137462] | 14% | 10% | 0% | 9% | 0% | 11% | 0% | 0% | 0% | 23% | 22% | 0% | 5% | 5% | 15%

— PMC5540273 (PLoS ONE, 2017)
